Assay [1] is described as follows: antimalarial activity against Dd2 strain (AID 2302;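 active = growth inhibition above 50% at the single 2 µM test dose, taken to imply half-maximal potency below 2 µM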;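 note: 0% = DMSO untreated growth and 100% = chloroquine plus artemisinin killed control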). Conditions: P. falciparum Dd2 in RBCs, LDH growth readout, 72 h; at 2 µM; active compounds read high.
Assay [2] can be described thus: HepG2 cytotoxicity, primary screen, cytotoxicity control for P. falciparum antimalarial project, cell-based, ATP luminescence (AID 2303;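 active = inhibition above 50%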;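 note: 0% = DMSO wells and 100% = digitonin-killed cells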). As to conditions: HepG2 viability, 24-48 h, at 10 µM, active compounds read high.
In assay [3] the target is L-lactate dehydrogenase (Plasmodium falciparum (isolate CDC / Honduras)) (UniProt Q27743). The assay can be described thus: PfLDH activity inhibition – cell lysate, 3D7 strain, counter-screen for P. falciparum growth inhibition project (AID 2304).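 Note: 0% = vehicle and 100% = reference inhibitor.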 As to conditions: P. falciparum 3D7 crude extract, LDH APAD/NBT absorbance; at 2 µM; active compounds read high.
Chain of L-lactate dehydrogenase (Plasmodium falciparum (isolate CDC / Honduras)) (Q27743 whole entry, looked up): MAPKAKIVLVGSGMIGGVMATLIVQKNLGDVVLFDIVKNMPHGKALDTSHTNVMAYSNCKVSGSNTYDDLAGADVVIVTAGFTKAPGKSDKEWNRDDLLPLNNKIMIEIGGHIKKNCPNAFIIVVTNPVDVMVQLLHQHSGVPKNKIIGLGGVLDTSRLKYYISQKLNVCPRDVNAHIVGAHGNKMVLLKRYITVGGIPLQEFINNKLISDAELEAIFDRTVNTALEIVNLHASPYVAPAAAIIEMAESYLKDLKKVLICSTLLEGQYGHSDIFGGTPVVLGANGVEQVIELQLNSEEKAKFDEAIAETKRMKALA
A short description of assay [4]: inhibition of 3D7 malaria parasite growth – strain 3D7 (AID 2306).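 Note: 0% = DMSO wells and 100% = chloroquine plus artemisinin control wells.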 Conditions: P. falciparum 3D7 erythrocytic growth, LDH absorbance, 72 h; at 2 µM; active compounds read high.
In assay [5] the target is Calcium-dependent protein kinase 1 (Plasmodium falciparum (isolate 3D7)) (UniProt P62344). Put plainly: PfCDPK1 kinase inhibitors, biochemical, TCAMS library (AID 1159585; cut-off not given, nearly all actives have IC50 up to about 0.98 µM;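 note: inhibitors leave more ATP so luminescence rises with inhibition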). As to conditions: recombinant PfCDPK1, Kinase-Glo ATP depletion luminescence.
Chain of Calcium-dependent protein kinase 1 (Plasmodium falciparum (isolate 3D7)) (P62344 whole entry, looked up): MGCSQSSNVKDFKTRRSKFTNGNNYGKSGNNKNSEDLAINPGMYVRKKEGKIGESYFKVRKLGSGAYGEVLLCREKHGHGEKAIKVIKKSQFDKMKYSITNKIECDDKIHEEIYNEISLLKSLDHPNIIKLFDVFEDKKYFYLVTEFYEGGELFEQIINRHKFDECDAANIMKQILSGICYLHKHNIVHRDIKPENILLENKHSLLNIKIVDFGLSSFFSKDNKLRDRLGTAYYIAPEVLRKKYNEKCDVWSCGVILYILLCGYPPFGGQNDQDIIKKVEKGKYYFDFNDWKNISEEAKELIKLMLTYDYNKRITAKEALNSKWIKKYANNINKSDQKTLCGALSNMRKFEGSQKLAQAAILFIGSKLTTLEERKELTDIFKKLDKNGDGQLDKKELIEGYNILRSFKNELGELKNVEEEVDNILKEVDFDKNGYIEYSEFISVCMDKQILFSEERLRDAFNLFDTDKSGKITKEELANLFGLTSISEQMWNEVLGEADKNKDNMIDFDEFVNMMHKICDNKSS
The target in assay [6] is Plasmodium falciparum protein kinase 6 (PK6, PF3D7_1337100) (UniProt Q8IDW1). The assay can be described thus: PfPK6 kinase inhibitors, biochemical, TCAMS library (AID 1159586). As to conditions: recombinant PfPK6, Kinase-Glo ATP depletion luminescence.
Chain of Plasmodium falciparum protein kinase 6 (PK6, PF3D7_1337100) (Q8IDW1 1-305): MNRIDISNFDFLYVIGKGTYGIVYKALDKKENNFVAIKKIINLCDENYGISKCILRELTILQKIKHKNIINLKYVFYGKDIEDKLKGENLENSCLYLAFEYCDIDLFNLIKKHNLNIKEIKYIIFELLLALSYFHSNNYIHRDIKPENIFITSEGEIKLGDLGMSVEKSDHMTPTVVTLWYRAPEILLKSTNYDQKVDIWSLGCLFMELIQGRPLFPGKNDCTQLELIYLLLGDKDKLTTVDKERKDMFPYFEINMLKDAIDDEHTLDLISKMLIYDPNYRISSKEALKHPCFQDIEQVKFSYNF
Assay [7] has as its target Protein kinase 7 (PK7), Plasmodium falciparum 3D7 (PF3D7_0213400) (UniProt Q7YTF7). The assay can be described thus: inhibition of Plasmodium PK7 catalytic activity – biochemical, TCAMS antimalarial set, Kinase-Glo luminescence (AID 1159587). Conditions: recombinant PfPK7, Kinase-Glo ATP depletion luminescence.
Assay [8] has as its target Calcium-dependent protein kinase 4 (Plasmodium falciparum (isolate 3D7)) (UniProt Q8IBS5). Put plainly: PfCDPK4 kinase inhibitors, biochemical, TCAMS library (AID 1159588; cut-off not given, nearly all actives have IC50 up to about 0.91 µM). Conditions: recombinant PfCDPK4, Kinase-Glo ATP depletion luminescence. In general terms: Kinase-Glo reads ATP consumption through a luciferase reaction.

One may read the inhibition as the relative decrease from the control value, in per cent.

Values without a mark were called inactive. For some of these results: Entries with a potency or affinity are not part of this list. The source made the active and inactive calls. Unless noted, the rule behind the calls is not given here.

Chain of Protein kinase 7 (PK7), Plasmodium falciparum 3D7 (PF3D7_0213400) (Q7YTF7 1-343): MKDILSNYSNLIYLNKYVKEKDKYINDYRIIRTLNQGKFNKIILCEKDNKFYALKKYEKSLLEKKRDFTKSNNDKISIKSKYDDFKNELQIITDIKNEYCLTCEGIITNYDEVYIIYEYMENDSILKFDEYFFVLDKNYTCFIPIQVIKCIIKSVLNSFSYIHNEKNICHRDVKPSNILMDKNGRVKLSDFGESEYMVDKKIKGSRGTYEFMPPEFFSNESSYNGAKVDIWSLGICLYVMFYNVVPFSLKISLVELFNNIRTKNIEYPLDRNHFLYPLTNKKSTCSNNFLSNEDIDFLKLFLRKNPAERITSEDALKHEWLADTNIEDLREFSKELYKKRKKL
Chain of Calcium-dependent protein kinase 4 (Plasmodium falciparum (isolate 3D7)) (Q8IBS5 whole entry, looked up): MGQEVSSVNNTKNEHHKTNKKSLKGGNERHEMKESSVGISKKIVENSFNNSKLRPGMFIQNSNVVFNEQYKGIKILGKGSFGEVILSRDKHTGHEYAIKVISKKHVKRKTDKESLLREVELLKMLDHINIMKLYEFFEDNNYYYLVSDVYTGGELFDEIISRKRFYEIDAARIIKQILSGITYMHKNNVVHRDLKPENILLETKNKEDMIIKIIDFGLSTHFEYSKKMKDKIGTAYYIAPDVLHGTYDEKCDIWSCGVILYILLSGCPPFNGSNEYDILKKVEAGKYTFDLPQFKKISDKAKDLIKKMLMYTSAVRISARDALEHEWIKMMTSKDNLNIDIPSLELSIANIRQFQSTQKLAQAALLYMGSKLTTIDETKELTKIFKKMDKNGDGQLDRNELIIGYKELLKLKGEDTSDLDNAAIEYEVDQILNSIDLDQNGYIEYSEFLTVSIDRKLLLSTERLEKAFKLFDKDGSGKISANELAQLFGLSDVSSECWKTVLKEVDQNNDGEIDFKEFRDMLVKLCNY

`Fc1ccc2nccc(NN=CC=Cc3ccccc3)c2c1`: the results for the growth inhibition in assay [1] and in assay [4] were 77% (active) and 96% (active), respectively. For the same compound, the inhibition in assay [2] is 29%; in assay [3] it was -2%. Besides, the result in assay [5], in assay [6], in assay [7] and in assay [8] was inactive.
With `Cc1ccc(C(=O)Nc2ccc(OC3CCN(CCC(C)C)C3)c(Cl)c2)cc1` (stereo not given), the growth inhibition in assay [1] was 38%; in assay [4], 83% (active). Also, the values for the inhibition in assay [2] and in assay [3] were 63% (active) and 0%, respectively. For the same compound, the outcome in assay [5], in assay [6], in assay [7] and in assay [8] was inactive.
With `COC(=O)c1cccc(CN(CCC(O)(C(F)(F)F)C(F)(F)F)C(=O)CC2CCCC2)c1`, the growth inhibition in assay [1] is 53% (active); in assay [4], 98% (active). Besides, the inhibition is -1% in assay [2] and 0% in assay [3]. Moreover, the result in assay [5], in assay [6], in assay [7] and in assay [8] was inactive.
For the compound `CC(C)N1CCN(C(=O)c2ccc(CNCCCN3CCN(c4cccc(Cl)c4Cl)CC3)s2)CC1`, the growth inhibition in assay [1] is 44%; in assay [4], 102% (active). Besides, the inhibition in assay [2] is 51% (active); in assay [3] it was -3%. Also, the outcome in assay [5], in assay [6], in assay [7] and in assay [8] was inactive.
As to `CN(C)CCOc1cc(NC(=O)Nc2cccc([N+](=O)[O-])c2)ccc1I`, the growth inhibition is 51% (active) in assay [1] and 102% (active) in assay [4]. In addition, the inhibition in assay [2] is 8%; in assay [3], 6%. For the same compound, the outcome in assay [5], in assay [6], in assay [7] and in assay [8] was inactive.
`COc1cc2c(cc1OC)C(C(=O)Nc1ccc(C(F)(F)F)cc1)C(c1cccs1)N(C)C2=O` (stereo not given): the growth inhibition in assay [1] was 86% (active); in assay [4], 99% (active). Further, the inhibition in assay [2] is 31%; in assay [3] it was 2%. The result in assay [5], in assay [6], in assay [7] and in assay [8] was inactive.
As for `O=C(Nc1ccc(OC2CCN(Cc3ccc(F)cc3)C2)c(Cl)c1)c1ccsc1` (stereo not given), the growth inhibition in assay [1] was 95% (active); in assay [4], 98% (active). Besides, the inhibition is 26% in assay [2] and -3% in assay [3]. For the same compound, the outcome in assay [5], in assay [6], in assay [7] and in assay [8] was inactive.
For the compound `NC1=NC(c2ccccc2)(c2ccccc2)C(=O)N1CCCCc1ccccc1`, the growth inhibition was 81% (active) in assay [1] and 96% (active) in assay [4]. The inhibition in assay [2] is 14%; in assay [3], -2%. For the same compound, the outcome in assay [5], in assay [6], in assay [7] and in assay [8] was inactive.
`CN(CCCCNC(=O)c1cc2ccccc2[nH]1)C1CC2(CCN(C(=O)OC(C)(C)C)CC2)c2ccccc21` (stereo not given): the growth inhibition in assay [1] was 75% (active); in assay [4] it was 86% (active). Further, the inhibition in assay [2] was 12%; in assay [3], 2%. Also, the outcome in assay [5], in assay [6], in assay [7] and in assay [8] was inactive.
Regarding `CC(C)c1cc2c(ccc3nc(N)nc(N)c32)o1`, the growth inhibition in assay [1] is 37%; in assay [4] it was 99% (active). The values for the inhibition in assay [2] and in assay [3] were 66% (active) and 3%, respectively. Further, the outcome in assay [5], in assay [6], in assay [7] and in assay [8] was inactive.
`CCNC[C@H]1CCCN1CCOc1ccc(-n2cnc3cc(-c4ccc(Cl)cc4)sc3c2=O)cc1OC`: the growth inhibition in assay [1] is 39%; in assay [4], 97% (active). Besides, the values for the inhibition in assay [2] and in assay [3] were 53% (active) and -11%, respectively. Also, the result in assay [5], in assay [6], in assay [7] and in assay [8] was inactive.
In the case of `COc1ccc2nccc(NCC3(O)CCN(CC(O)c4ccc5c(c4)NC(=O)CS5)CC3)c2n1` (stereo not given), the growth inhibition in assay [1] was 3%; in assay [4] it was 100% (active). In addition, the inhibition was 3% in assay [2] and 2% in assay [3]. The result in assay [5], in assay [6], in assay [7] and in assay [8] was inactive.
Regarding `CCNc1cc(C(=O)N[C@@H](Cc2ccccc2)[C@H](O)CN[C@H]2CCc3ccccc32)cc(N2CCCC2=O)c1`, the growth inhibition in assay [1] was 99% (active); in assay [4], 98% (active). For the same compound, the results for the inhibition in assay [2] and in assay [3] were 8% and 3%, respectively. Moreover, the outcome in assay [5], in assay [6], in assay [7] and in assay [8] was inactive.
As to `CCCCCCN1CCC(NCc2ccc(C)cc2)CC1`, the results for the growth inhibition in assay [1] and in assay [4] were 4% and 93% (active), respectively. The inhibition in assay [2] is 16%; in assay [3], -1%. Also, the outcome in assay [5], in assay [6], in assay [7] and in assay [8] was inactive.
As for `FC(F)(F)c1ccc2nc(-c3ccc(-c4ccc(CNCc5cnn(-c6ccccc6)n5)cc4)s3)[nH]c2c1`, the growth inhibition in assay [1] was 89% (active); in assay [4] it was 100% (active). For the same compound, the inhibition in assay [2] is 27%; in assay [3] it was -2%. In addition, the outcome in assay [5], in assay [6], in assay [7] and in assay [8] was inactive.
As for `CC(=O)c1cccc2[nH]c(C(=O)NC3CCC(CCN4CCc5ccc(C#N)cc5C4)CC3)cc12` (stereo not given), the growth inhibition in assay [1] was 0%; in assay [4], 96% (active). In addition, the values for the inhibition in assay [2] and in assay [3] were 12% and 1%, respectively. The result in assay [5], in assay [6], in assay [7] and in assay [8] was inactive.
In the case of `CN(C)c1ccc(C=Cc2nc(=O)c3ccccc3o2)cc1`, the growth inhibition is 97% (active) in assay [1] and 96% (active) in assay [4]. The inhibition was 6% in assay [2] and 0% in assay [3]. In addition, the result in assay [5], in assay [6], in assay [7] and in assay [8] was inactive.
Turning to `COC(=O)c1ccccc1N1CCN(CCCCNC(=O)c2ccc(NC(=O)c3cc(Cl)cc(Cl)c3)cc2)CC1`, the figures for the growth inhibition in assay [1] and in assay [4] were 42% and 100% (active), respectively. The figures for the inhibition in assay [2] and in assay [3] were 20% and 0%, respectively. For the same compound, the outcome in assay [5], in assay [6], in assay [7] and in assay [8] was inactive.
In the case of `Cc1[nH]c(C)c(-c2cc3ccccc3o2)c(=O)c1Cl`, the growth inhibition in assay [1] is 13%; in assay [4], 92% (active). Further, the inhibition is 1% in assay [2] and -2% in assay [3]. In addition, the outcome in assay [5], in assay [6], in assay [7] and in assay [8] was inactive.
On to `Nc1nc2c(ncn2COC2COP(=O)(O)OC2)c(=O)[nH]1` (stereo not given), for which the growth inhibition in assay [1] is 54% (active); in assay [4], 81% (active). Also, the inhibition in assay [2] and in assay [3] was 7% in each case. The outcome in assay [5], in assay [6], in assay [7] and in assay [8] was inactive.

(Values after PubChem BioAssay.)
